Measured values published in paper PMC7862700, “An all-to-all approach to the identification of sequence-specific readers for epigenetic DNA modifications on cytosine”.

Legend:
Test in all cases: DAPPL (digital affinity profiling via proximity ligation, sequencing); 10 mM Tris-HCl pH 7.5, 50 mM NaCl, 1 mM DTT, 4% glycerol, room temperature, 30 min; GST-TFs on glutathione beads, 16-mer random dsDNA library, 0.1% formaldehyde crosslink after washing; high values mean tight binding
FLI1 = target: T1, FLI1 (Homo sapiens, UniProt Q01543 1-452); settings: protein: recombinant; tags: N-terminal GST; dsDNA, one strand shown
T1 sequence: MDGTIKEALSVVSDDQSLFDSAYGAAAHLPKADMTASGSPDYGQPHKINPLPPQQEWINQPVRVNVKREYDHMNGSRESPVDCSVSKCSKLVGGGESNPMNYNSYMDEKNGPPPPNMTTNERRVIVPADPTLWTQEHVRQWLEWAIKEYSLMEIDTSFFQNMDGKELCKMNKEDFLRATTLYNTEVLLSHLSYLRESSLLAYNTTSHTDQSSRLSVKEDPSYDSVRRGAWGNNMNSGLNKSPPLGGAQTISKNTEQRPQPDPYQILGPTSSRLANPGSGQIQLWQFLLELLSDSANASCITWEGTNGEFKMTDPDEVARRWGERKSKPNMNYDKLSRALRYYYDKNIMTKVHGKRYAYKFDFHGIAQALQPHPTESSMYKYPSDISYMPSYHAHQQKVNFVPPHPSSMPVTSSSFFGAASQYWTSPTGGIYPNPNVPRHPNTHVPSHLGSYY
Method in brief: (§1)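 After expression in yeast as GST fusions, human transcription factors were bound to glutathione beads, DNA-barcoded and mixed with a tag-only sample. The pools were incubated with 200 nmole of a 16-mer random double-stranded DNA library in Tris/NaCl/DTT/glycerol buffer (30 min, room temperature), washed and crosslinked with 0.1% formaldehyde. Proximity ligation with BsaI/T4 ligase ran for 1 h at 37 °C, before PCR amplification and sequencing on an Illumina NextSeq500. Binding signal is a hexamer's read frequency for a factor divided by its frequency for the tag-only sample.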

ELK1 = target: T2, ELK1 (Homo sapiens, UniProt P19419 1-428); settings: protein: recombinant; tags: N-terminal GST; dsDNA, one strand shown
T2 sequence: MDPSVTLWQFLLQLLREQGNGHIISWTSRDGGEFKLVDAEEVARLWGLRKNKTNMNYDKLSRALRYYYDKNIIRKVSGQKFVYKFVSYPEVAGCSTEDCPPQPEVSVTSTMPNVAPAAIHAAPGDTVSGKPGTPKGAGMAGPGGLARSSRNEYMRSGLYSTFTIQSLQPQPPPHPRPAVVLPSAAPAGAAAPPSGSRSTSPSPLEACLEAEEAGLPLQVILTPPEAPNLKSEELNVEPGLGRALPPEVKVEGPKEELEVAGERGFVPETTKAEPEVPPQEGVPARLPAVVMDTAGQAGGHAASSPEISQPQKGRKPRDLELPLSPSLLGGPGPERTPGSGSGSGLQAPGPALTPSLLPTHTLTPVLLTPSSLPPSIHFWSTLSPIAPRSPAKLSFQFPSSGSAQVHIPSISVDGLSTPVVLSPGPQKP
Method in brief: as §1

GABPA = target: T3, GABPA (Homo sapiens, UniProt Q06546 1-454); settings: protein: recombinant; tags: N-terminal GST; dsDNA, one strand shown
T3 sequence: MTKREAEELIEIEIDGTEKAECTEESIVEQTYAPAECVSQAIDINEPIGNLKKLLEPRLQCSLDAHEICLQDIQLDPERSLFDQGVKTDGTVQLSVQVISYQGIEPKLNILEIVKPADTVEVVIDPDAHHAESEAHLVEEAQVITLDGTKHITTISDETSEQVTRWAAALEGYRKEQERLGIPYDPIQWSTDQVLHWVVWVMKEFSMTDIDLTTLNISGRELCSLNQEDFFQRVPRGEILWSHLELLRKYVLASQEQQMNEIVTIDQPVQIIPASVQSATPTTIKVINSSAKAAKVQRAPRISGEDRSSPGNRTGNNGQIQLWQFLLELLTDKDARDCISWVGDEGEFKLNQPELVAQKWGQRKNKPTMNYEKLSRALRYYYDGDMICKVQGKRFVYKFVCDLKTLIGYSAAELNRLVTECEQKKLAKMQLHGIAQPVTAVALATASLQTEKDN
Method in brief: as §1

ERG = target: T4, ERG (Homo sapiens, UniProt P11308 1-479); settings: protein: recombinant; tags: N-terminal GST; dsDNA, one strand shown
T4 sequence: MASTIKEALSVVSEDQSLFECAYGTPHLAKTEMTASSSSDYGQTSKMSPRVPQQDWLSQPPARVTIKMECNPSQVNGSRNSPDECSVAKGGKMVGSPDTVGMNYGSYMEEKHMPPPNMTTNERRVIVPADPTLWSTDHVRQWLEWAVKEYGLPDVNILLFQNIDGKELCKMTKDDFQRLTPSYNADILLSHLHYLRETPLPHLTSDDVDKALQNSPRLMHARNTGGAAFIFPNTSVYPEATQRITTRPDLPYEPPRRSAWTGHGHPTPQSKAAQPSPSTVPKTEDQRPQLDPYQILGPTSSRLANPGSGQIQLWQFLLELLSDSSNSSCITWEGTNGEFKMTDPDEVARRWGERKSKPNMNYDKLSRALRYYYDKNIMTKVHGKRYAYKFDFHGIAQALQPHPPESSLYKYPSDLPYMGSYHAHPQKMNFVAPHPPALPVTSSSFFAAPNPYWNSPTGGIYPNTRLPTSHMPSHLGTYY
Method in brief: as §1

ELF1 = ELF1 (Homo sapiens, UniProt P32519 1-619); settings: protein: recombinant; tags: N-terminal GST; dsDNA, one strand shown
Method in brief: as §1

EHF = target: T5, EHF (Homo sapiens, UniProt Q9NZC4 1-300); settings: protein: recombinant; tags: N-terminal GST; dsDNA, one strand shown
T5 sequence: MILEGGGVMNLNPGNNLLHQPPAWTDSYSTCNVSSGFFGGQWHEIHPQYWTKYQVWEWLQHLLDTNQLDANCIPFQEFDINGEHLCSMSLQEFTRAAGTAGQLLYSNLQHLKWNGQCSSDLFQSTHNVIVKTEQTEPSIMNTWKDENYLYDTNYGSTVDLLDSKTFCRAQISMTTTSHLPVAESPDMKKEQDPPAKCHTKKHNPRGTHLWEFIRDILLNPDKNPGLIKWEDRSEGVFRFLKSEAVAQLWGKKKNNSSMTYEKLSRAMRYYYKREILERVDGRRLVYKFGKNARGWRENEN
Method in brief: as §1

SPI1 = SPI1 (Homo sapiens, UniProt P17947 1-270); settings: protein: recombinant; tags: N-terminal GST; dsDNA, one strand shown
Method in brief: as §1

SPIB = SPIB (Homo sapiens, UniProt Q01892 1-262); settings: protein: recombinant; tags: N-terminal GST; dsDNA, one strand shown
Method in brief: as §1

ELK3 = target: T6, ELK3 (Homo sapiens, UniProt P41970 1-407); settings: protein: recombinant; tags: N-terminal GST; dsDNA, one strand shown
T6 sequence: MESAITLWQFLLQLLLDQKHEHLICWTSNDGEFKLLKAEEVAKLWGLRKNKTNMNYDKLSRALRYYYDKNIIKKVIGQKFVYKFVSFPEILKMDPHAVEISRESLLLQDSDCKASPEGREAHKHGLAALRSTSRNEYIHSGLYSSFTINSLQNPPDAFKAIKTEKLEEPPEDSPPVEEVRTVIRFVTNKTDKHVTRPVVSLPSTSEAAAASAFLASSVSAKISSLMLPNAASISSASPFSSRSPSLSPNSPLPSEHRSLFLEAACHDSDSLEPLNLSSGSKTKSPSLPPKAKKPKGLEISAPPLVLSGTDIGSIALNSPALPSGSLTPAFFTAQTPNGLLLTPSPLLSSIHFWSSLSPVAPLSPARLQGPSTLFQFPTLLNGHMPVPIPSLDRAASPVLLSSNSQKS
Method in brief: as §1

FEV = target: T7, FEV (Homo sapiens, UniProt Q99581 1-238); settings: protein: recombinant; tags: N-terminal GST; dsDNA, one strand shown
T7 sequence: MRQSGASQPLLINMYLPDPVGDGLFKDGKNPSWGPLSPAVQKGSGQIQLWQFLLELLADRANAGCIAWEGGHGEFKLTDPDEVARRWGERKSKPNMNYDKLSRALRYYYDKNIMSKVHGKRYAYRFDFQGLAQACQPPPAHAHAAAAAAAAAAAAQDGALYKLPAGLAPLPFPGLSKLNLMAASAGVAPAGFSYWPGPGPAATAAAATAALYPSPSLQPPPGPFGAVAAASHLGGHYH
Method in brief: as §1

ETV5 = ETV5 (Homo sapiens, UniProt P41161 1-510); settings: protein: recombinant; tags: N-terminal GST; dsDNA, one strand shown
Method in brief: as §1

HSF1 = HSF1 (Homo sapiens, UniProt Q00613 1-529); settings: protein: recombinant; tags: N-terminal GST; chain copies: 3; dsDNA, one strand shown
Method in brief: as §1

SPIC = target: T8, SPIC (Homo sapiens, UniProt Q8N5J4 1-248); settings: protein: recombinant; tags: N-terminal GST; dsDNA, one strand shown
T8 sequence: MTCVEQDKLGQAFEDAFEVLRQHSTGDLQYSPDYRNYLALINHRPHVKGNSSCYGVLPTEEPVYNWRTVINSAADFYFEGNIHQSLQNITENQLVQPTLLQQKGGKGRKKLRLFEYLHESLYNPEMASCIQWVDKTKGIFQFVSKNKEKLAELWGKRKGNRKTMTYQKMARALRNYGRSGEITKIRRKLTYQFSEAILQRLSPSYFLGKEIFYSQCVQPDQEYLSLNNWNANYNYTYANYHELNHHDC
Method in brief: as §1

ELF4 = ELF4 (Homo sapiens, UniProt Q99607 1-663); settings: protein: recombinant; tags: N-terminal GST; dsDNA, one strand shown
Method in brief: as §1

ELK4 = target: T9, ELK4 (Homo sapiens, UniProt P28324-2 1-405); settings: protein: recombinant; tags: N-terminal GST; dsDNA, one strand shown
T9 sequence: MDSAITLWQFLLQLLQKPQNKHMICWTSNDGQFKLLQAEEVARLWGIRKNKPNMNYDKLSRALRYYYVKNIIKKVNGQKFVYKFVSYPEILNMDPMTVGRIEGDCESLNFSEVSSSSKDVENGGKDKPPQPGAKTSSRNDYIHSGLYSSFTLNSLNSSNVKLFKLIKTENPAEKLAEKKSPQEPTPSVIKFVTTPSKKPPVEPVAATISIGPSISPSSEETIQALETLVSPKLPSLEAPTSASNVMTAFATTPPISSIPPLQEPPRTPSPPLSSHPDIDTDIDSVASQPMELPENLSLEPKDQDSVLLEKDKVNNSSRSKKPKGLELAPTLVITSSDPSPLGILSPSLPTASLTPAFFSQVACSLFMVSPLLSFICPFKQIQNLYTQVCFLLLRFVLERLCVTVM
Method in brief: as §1

ETV2 = target: T10, ETV2 (Homo sapiens, UniProt O00321 1-342); settings: protein: recombinant; tags: N-terminal GST; dsDNA, one strand shown
T10 sequence: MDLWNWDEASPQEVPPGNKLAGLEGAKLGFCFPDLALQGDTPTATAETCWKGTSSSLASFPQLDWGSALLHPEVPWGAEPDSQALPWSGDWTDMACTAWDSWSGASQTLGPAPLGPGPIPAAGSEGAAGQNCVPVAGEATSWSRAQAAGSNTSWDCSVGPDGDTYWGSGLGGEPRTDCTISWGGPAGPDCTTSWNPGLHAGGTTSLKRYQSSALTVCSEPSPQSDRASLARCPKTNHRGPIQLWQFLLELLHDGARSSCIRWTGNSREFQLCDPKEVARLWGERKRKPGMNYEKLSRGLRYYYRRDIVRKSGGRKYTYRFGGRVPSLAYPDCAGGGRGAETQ
Method in brief: as §1

ELF3 = target: T11, ELF3 (Homo sapiens, UniProt P78545 1-371); settings: protein: recombinant; tags: N-terminal GST; dsDNA, one strand shown
T11 sequence: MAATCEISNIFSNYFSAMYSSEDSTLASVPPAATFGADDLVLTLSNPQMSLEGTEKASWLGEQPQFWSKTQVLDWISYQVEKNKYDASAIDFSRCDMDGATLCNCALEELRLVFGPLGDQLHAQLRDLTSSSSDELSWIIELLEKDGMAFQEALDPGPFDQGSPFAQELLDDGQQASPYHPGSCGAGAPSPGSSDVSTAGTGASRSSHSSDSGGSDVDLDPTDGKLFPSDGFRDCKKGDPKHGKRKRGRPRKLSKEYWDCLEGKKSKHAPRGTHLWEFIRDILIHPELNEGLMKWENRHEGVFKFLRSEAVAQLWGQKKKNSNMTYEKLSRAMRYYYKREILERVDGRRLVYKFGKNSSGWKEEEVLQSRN
Method in brief: as §1

CRX = CRX (Homo sapiens, UniProt O43186 1-299); settings: protein: recombinant; tags: N-terminal GST; dsDNA, one strand shown
Method in brief: as §1

ETV1 = ETV1 (Homo sapiens, UniProt P50549 1-477); settings: protein: recombinant; tags: N-terminal GST; dsDNA, one strand shown
Method in brief: as §1

Chain of ELF4 (Q99607 whole entry): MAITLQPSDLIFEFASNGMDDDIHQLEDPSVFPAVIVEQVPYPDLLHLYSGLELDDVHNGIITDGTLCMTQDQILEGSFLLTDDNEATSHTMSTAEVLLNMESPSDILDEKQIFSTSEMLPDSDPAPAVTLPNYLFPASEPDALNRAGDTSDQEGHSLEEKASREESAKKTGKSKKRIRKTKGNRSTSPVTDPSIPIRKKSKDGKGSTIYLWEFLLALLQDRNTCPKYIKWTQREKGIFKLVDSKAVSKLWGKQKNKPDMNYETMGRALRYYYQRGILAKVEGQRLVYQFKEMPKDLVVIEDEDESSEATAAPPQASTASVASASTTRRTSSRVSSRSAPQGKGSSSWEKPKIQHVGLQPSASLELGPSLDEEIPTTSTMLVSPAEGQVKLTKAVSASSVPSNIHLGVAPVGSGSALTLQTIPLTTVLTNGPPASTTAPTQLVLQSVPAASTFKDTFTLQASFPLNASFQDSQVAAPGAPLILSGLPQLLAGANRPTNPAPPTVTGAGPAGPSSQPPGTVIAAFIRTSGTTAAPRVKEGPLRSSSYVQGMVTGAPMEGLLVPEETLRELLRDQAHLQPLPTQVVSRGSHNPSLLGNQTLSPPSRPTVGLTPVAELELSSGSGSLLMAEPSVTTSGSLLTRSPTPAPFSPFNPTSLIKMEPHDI
Chain of HSF1 (Q00613 whole entry): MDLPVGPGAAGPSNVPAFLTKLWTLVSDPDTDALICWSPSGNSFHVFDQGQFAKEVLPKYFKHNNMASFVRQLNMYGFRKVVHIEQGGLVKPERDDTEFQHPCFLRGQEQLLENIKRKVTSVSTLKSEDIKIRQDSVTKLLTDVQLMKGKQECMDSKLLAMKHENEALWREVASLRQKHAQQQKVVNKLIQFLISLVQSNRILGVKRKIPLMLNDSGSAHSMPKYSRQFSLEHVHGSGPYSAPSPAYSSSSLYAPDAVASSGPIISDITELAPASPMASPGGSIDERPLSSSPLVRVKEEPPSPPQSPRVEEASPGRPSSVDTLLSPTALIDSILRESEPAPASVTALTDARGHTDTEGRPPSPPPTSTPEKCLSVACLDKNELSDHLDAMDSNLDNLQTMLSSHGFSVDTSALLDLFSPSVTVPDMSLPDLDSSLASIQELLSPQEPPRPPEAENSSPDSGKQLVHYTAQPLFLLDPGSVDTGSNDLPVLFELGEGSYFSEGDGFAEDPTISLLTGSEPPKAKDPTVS
Chain of ETV5 (P41161 whole entry): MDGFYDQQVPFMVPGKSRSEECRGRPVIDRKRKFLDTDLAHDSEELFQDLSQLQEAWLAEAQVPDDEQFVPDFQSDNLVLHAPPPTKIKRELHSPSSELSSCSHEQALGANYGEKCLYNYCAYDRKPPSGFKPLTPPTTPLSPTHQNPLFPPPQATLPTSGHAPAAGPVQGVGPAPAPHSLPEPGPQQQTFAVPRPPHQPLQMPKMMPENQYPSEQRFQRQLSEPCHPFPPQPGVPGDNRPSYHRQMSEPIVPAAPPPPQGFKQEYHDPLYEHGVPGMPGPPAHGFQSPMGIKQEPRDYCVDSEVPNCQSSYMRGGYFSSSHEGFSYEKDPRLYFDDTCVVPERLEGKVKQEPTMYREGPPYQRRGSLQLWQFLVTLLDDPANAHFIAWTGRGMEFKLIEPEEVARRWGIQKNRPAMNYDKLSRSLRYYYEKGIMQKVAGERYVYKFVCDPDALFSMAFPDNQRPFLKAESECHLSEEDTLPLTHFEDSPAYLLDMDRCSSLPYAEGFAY
Chain of SPIB (Q01892 whole entry): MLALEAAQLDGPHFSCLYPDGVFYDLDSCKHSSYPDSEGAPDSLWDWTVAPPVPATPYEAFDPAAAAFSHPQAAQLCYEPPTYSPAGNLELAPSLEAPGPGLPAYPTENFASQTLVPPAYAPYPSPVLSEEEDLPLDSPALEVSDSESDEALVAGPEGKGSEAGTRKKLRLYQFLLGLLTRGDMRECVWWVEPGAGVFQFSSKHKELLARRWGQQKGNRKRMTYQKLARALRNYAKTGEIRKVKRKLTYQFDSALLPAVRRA
Chain of CRX (O43186 whole entry): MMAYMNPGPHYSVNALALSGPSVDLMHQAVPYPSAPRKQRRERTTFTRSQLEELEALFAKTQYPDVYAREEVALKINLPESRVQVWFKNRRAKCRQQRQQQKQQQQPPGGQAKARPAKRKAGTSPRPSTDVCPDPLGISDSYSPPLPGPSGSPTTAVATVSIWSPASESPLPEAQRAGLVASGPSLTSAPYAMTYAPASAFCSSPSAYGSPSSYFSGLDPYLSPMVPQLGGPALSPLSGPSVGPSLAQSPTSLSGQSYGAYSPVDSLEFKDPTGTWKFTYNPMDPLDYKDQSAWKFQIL
Chain of ETV1 (P50549 whole entry): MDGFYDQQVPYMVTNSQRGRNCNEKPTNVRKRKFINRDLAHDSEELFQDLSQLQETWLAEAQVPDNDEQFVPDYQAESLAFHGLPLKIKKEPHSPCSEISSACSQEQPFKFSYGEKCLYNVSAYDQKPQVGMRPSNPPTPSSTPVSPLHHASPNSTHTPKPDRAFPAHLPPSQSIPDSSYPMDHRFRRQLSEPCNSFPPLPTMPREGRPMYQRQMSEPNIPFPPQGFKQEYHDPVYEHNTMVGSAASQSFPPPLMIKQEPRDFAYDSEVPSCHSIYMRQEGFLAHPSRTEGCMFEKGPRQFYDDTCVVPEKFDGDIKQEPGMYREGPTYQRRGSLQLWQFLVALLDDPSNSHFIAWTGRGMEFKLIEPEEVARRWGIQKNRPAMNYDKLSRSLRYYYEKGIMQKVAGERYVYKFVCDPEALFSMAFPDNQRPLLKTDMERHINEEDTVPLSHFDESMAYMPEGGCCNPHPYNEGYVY
Chain of ELF1 (P32519 whole entry): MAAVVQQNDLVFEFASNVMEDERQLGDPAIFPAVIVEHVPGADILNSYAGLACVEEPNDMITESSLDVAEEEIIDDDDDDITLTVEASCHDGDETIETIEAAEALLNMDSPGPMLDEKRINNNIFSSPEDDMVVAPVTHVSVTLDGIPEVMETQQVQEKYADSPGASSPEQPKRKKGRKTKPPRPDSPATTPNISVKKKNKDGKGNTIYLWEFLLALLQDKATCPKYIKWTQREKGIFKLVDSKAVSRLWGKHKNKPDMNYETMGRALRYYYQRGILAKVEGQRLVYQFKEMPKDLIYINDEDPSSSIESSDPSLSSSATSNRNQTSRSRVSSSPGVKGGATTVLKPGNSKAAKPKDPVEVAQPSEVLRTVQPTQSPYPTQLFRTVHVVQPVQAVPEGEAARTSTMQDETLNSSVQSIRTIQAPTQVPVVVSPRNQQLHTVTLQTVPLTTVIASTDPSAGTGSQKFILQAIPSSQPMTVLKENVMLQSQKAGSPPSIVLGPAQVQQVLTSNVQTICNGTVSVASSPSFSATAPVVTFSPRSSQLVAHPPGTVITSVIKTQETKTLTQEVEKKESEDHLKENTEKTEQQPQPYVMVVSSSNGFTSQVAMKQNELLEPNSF

CGATTC was tested, and the binding signal (FLI1) was 1.31 fold enrichment (6-mer frequency, TF over GST control), the binding signal (ELK1) was 1.21 fold enrichment (6-mer frequency, TF over GST control) and the binding signal (GABPA) was 1.23 fold enrichment (6-mer frequency, TF over GST control). For the same sequence, the binding signal (ERG) was 1.12 fold enrichment (6-mer frequency, TF over GST control), the binding signal (ELF1) was 1.24 fold enrichment (6-mer frequency, TF over GST control) and the binding signal (EHF) was 1.17 fold enrichment (6-mer frequency, TF over GST control). The binding signal (SPI1) was 1.2 fold enrichment (6-mer frequency, TF over GST control), the binding signal (SPIB) was 1.24 fold enrichment (6-mer frequency, TF over GST control) and the binding signal (ELK3) was 1.15 fold enrichment (6-mer frequency, TF over GST control). The binding signal (FEV) was 1.06 fold enrichment (6-mer frequency, TF over GST control), the binding signal (ETV5) was 1.19 fold enrichment (6-mer frequency, TF over GST control) and the binding signal (HSF1) was 1.35 fold enrichment (6-mer frequency, TF over GST control). For the same sequence, the binding signal (SPIC) was 1.18 fold enrichment (6-mer frequency, TF over GST control), the binding signal (ELF4) was 1.24 fold enrichment (6-mer frequency, TF over GST control) and the binding signal (ELK4) was 1.28 fold enrichment (6-mer frequency, TF over GST control). For the same sequence, the binding signal (ETV2) was 1.06 fold enrichment (6-mer frequency, TF over GST control), the binding signal (ELF3) was 1.22 fold enrichment (6-mer frequency, TF over GST control) and the binding signal (CRX) was 1.09 fold enrichment (6-mer frequency, TF over GST control). For the same sequence, the binding signal (ETV1) was 1.25 fold enrichment (6-mer frequency, TF over GST control).
